Hits are enriched below; roughly 3.9% of the tested compounds scored in any of these assays.
S2 tox – cell viability loss in ATXN counter-screen. S2 cells (HEK-293 line with an ATXN2-luciferase reporter) viability, CellTiter-Fluor protease fluorescence, 24 h. Potency, µM (top dose mostly 56.7 µM), usual class: cytotoxic. actives 0.49% (n = 400,000). AID 651635; note: nearly all actives have a fitted effect of over 40% in size
ATXN2 expr inh – ATXN2 expression inhibition. HEK-293 ATXN2-luciferase reporter, luminescence, 24 h. actives 0.72% (n = 360,000). Potency, µM (top dose mostly 57 µM), without a hit: at the top dose activity change, negative = inhibition, usual class: inhibitors; note: % is set by controls: 0 for no effect and ±100 for the full control effect; nearly all actives have a fitted effect of over 55% in size
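ATXN2-luciferase reporter cells (luciferase flanked by upstream and downstream ATXN2 gene portions) were treated 24 h at 37 °C with compounds at up to 57 uM. SteadyGlo luminescence gave expression; GF-AFC fluorescence gave viability.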
HT1080 IDH1KD tx – kills HT-1080 cells with IDH1 knockdown; AID 686971; actives 2% (n = 360,000); Potency, µM (highest dose often 46.1 µM), for the others: top-dose activity, negative = toxicity, usual class: cytotoxic; HT-1080 IDH1 knockdown viability, ATP luminescence, 48 h;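 note: 0% = DMSO wells and -100% = cell-free medium wells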
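Assay cells: HT-1080 with IDH1 knockdown, 750 per well, RPMI/5% FBS. Exposure: 48 h at 37 °C following 2 h pre-incubation. Read: CellTiter-Glo luminescence; fitted concentration-response, curve class assigned.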
TGFb inhibitor – inhibitors of TGF-b signaling; HepG2 CAGA-GFP TGF-b/SMAD3 reporter, GFP fluorescence, 18 h; TGF-beta stimulated, 500 pg/mL final; AID 588855; Potency, µM (doses to about 46.1 µM), inactives show at the top dose activity, negative = inhibition, hits mostly inhibitors; actives 1.2% (n = 410,000); note: % is set by controls: 0 for no effect and ±100 for the full control effect; nearly all actives have a fitted effect of over 65% in size
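Read-out: total well GFP (ex488/em500-530) summed from mean per-cell fluorescence. Cells: HEPG2 CAGA-GFP, 1% FBS DMEM, 18 h at 37 degrees C with 500 pg/mL final TGF-beta. Unstimulated wells served as the full-inhibition control; stimulated DMSO wells = 0%.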
HT1080-NT tox – kills 2HG-producing HT-1080-NT fibrosarcoma cells; HT-1080-NT fibrosarcoma viability, CellTiter-Glo ATP luminescence, 48 h; actives 1.6% (n = 360,000); Potency, µM (highest dose often 46.1 µM), inactives show at the highest dose activity, negative = less viability, hits mostly cytotoxic; AID 686970;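 note: NT is the 2HG producing partner of a matched IDH1 knockdown line; 0% = DMSO-treated cells and -100% = media-only wells without cells; nearly all actives have a fitted effect of over 55% in size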
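Read-out is CellTiter-Glo luminescence after 10 minutes at room temperature, following 48 hours' compound treatment of HT-1080-NT cells (750 cells/well, RPMI, 5% FBS, 37 degrees C).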
HepG2 viability – HepG2 cytotoxicity, counter-screen for TGF-b inhibitors; HepG2 CAGA-GFP viability, ATP luminescence, 18 h; Potency, µM (series often up to 46.1 µM), for the others: at the top dose activity change, negative = cytotoxicity, hits mostly cytotoxic; actives 0.76% (n = 410,000); AID 588856
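HepG2 CAGA-GFP cells (1000/well, DMEM with 1% FBS) received compound, then TGF-beta at 500 pg/mL final, and were incubated 18 hours at 37 degrees C. Viability was read by CellTiter-Glo luminescence. Media-only wells were set as complete cell-killing and DMSO as no toxicity.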
Numbers without * were called inactive. Calls come from the whole dose curve; as a rule, active = well fitted curve in the direction sought with a large enough effect; inconclusive = small, poorly fitted or top-dose-only effect, or another doubt; inactive = no such curve, though single readings can be large; an effect the other way counts as inactive or inconclusive. Potency is the fitted concentration of half-maximal effect.

CC(C)(C)OC(=O)N(c1cccc2cccnc12)S(=O)(=O)c1ccccc1Br was read as TGFb inhibitor 4.47µM* and HepG2 viability -40.1%.
ClC(Cl)(c1nnnn1-c1ccccc1)c1nnnn1-c1ccccc1 was read as S2 tox inconclusive, ATXN2 expr inh inconclusive, HT1080 IDH1KD tx 6.51µM*, TGFb inhibitor inconclusive, HT1080-NT tox inconclusive and HepG2 viability 11.2µM*.
`Cc1cccc(C(=O)Nc2c(C(=O)N3CCN(c4ccc(F)cc4)CC3)oc3ccccc23)c1` gave S2 tox inactive, ATXN2 expr inh 1.6%, TGFb inhibitor -13.7% and HepG2 viability -13.4%.
For O=C(CNC(=O)c1ccccc1O)N/N=C/c1cc(Br)ccc1OC(=O)/C=C/c1ccco1 the results were S2 tox inactive, ATXN2 expr inh inconclusive, HT1080 IDH1KD tx inconclusive, TGFb inhibitor -21.6%, HT1080-NT tox inconclusive and HepG2 viability -11.8%.
`O=C(Cc1ccccc1Cl)Nc1cccc(S(=O)(=O)N2CCCCCC2)c1` gave S2 tox inactive, ATXN2 expr inh -12.2%, HT1080 IDH1KD tx -0.3%, TGFb inhibitor -14.2%, HT1080-NT tox -16.6% and HepG2 viability -1.5%.
`O=C(N=Nc1c(O)[nH]c2ccc(Br)cc12)c1cc(-c2cccs2)nc2ccccc12` gave S2 tox 10µM*, ATXN2 expr inh 11.2µM*, HT1080 IDH1KD tx 13µM*, TGFb inhibitor -3.5%, HT1080-NT tox inconclusive and HepG2 viability -39.7%.
`Cc1ccc(C2=NN(C(=O)CCC(=O)O)C(c3cccs3)C2)cc1` (configuration not stated) gave S2 tox inactive, ATXN2 expr inh 0.0%, HT1080 IDH1KD tx 3.4%, TGFb inhibitor 14.7%, HT1080-NT tox 1.7% and HepG2 viability 2.2%.
`CC(=O)Nc1ccc2sn(-c3ccccc3)c(=O)c2c1` gave S2 tox inconclusive, ATXN2 expr inh -27.0%, HT1080 IDH1KD tx -26.3%, TGFb inhibitor inconclusive, HT1080-NT tox -13.4% and HepG2 viability -56.6%.
`COc1ccccc1NS(=O)(=O)c1cccc(NC(=O)Nc2ccc(Cl)cc2)c1` gave S2 tox inconclusive, ATXN2 expr inh inconclusive, HT1080 IDH1KD tx 18.4µM*, TGFb inhibitor inconclusive, HT1080-NT tox inconclusive and HepG2 viability 12.6µM*.
CCc1ccc(NC(=O)c2ccc(F)c(S(=O)(=O)NC3CCCCCC3)c2)cc1 was read as TGFb inhibitor 11.2µM* and HepG2 viability -16.9%.
`COc1ccccc1N1CCN(C(=O)c2c(-c3ccccc3)noc2C)CC1` gave S2 tox inconclusive, ATXN2 expr inh -35.5%, HT1080 IDH1KD tx 14.6µM*, TGFb inhibitor 24.1%, HT1080-NT tox inconclusive and HepG2 viability -6.9%.
`CC1c2cc3c(cc2CCN1CC(=O)Nc1ccccc1)OCCCO3` (configuration not stated) gave S2 tox inactive, ATXN2 expr inh -16.8%, HT1080 IDH1KD tx -3.4%, TGFb inhibitor -11.6%, HT1080-NT tox -27.6% and HepG2 viability -35.0%.
`Fc1ccc(-c2cc3nc(-c4ccccc4)cc(N4CCOCC4)n3n2)cc1` gave S2 tox inactive, ATXN2 expr inh -19.4%, HT1080 IDH1KD tx -0.7%, TGFb inhibitor 0.2%, HT1080-NT tox 8.9% and HepG2 viability -6.3%.
`CCOc1ccccc1C(=O)Nc1ccc2nc3c(c(Nc4ccc(OC)c(OC)c4)c2c1)CCCC3` gave TGFb inhibitor inconclusive and HepG2 viability 10µM*.
Screening COc1ccc(-n2ccn(CC(=O)Nc3ccccc3C(F)(F)F)c(=O)c2=O)cc1OC returned TGFb inhibitor 16.1% and HepG2 viability 4.8%.
`O=c1cc(N2CCN(c3ccccc3)CC2)[nH]c(=O)n1C1CCCCC1` gave S2 tox inactive, ATXN2 expr inh 5.01µM*, HT1080 IDH1KD tx -4.7%, TGFb inhibitor -27.2%, HT1080-NT tox 2.4% and HepG2 viability -24.9%.
`Cc1ccc(F)c([C@H]2C3C=CCC(c4ccccc4)C3C(=O)N2Cc2ccccc2)c1` (some centres not stated) gave S2 tox inconclusive, ATXN2 expr inh -20.8%, HT1080 IDH1KD tx inconclusive, TGFb inhibitor 17.8µM*, HT1080-NT tox inconclusive and HepG2 viability -48.0%.
